Bioassay records (PubChem)
This is a sample that favours compounds with a hit; in the whole collection about 2.5% have one here.
Cruzain noTriton: blocks cruzain activity in detergent-free assay; 200,000 tested, 2.3% active; purified cruzain, Z-FR-AMC fluorescence, no detergent; AID 1476; Potency, µM, actives largely listed as inhibitors; P25779; also: nearly all actives have a fitted effect of over 40% in size
Target sequence (P25779 123-467 limits assumed): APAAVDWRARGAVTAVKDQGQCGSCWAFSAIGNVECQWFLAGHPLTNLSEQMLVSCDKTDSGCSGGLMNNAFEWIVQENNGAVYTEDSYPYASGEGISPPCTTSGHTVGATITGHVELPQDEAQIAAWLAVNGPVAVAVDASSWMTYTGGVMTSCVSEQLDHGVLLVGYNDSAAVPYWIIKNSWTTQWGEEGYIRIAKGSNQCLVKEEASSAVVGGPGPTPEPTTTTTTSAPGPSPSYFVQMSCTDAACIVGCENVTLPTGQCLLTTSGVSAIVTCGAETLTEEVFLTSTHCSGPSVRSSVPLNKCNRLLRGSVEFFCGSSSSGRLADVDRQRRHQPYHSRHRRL
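Detergent-free condition (0.00005% Triton X-100) in acetate buffer pH 5.5 with DTT. 1.5 nM enzyme and compound were pre-mixed 15 min, then 2 uM Z-FR-AMC substrate added; reaction progress from fluorescence change between first and third reads (60 s).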
Cruzain Triton: blocks cruzain activity in presence of Triton detergent; Potency, µM, usual class: inhibitors; purified cruzain, Z-FR-AMC fluorescence, 0.01% Triton; 200,000 tested, 0.43% active; P25779; also: nearly all actives have a fitted effect of over 40% in size
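15 min RT preincubation of 1.5 nM cruzain with compound, then 2 uM Z-FR-AMC added; kinetic AMC fluorescence, 60 s delta. Triton X-100 0.01%, pH 5.5.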
Of the large screens only hits and unclear results are named; the others gave an inactive call; ! = a repeat was not active. Calls follow the shape of the dose curve; as a rule, active = well fitted curve in the direction sought with a large enough effect; inconclusive = small, poorly fitted or top-dose-only effect, or another doubt; inactive = no such curve, though single readings can be large; an effect the other way counts as inactive or inconclusive.

Cc1cc(Cl)ccc1OCC(=O)O	none
N#CC1=C(N)Oc2c(ccc3ccccc23)C1c1cccs1 (configuration not stated)	Cruzain noTriton inconclusive
O=C(NCc1ccco1)c1sc2cc(Cl)ccc2c1Cl	Cruzain noTriton 25µM, Cruzain Triton inconclusive
CCOc1cc2sc(N3CCC(C(=O)Nc4ccc(C)cc4C)CC3)nc2cc1Br	none
CC1CCC/C(=N\NC(=S)NCc2ccccc2)C1 (configuration not stated)	none
COc1ccc(/C=C(/CC(=O)Nc2ccccc2)c2nc3ccccc3s2)cc1	Cruzain noTriton inconclusive
Cc1ccc(CNc2ncnc3c2cnn3-c2ccccc2)cc1	Cruzain noTriton 25.1µM
c1cc(-c2ccncc2)ccn1	none
COc1ccc(/C=C/C(=O)Nc2sc3c(c2C(N)=O)CCC(C)C3)cc1OC (configuration not stated)	none
COc1ccccc1-c1noc(-c2ccc(NC3CCCC3)c([N+](=O)[O-])c2)n1	Cruzain noTriton inconclusive
CCOc1ccc(NC(=O)/C=C/c2ccc(OC)cc2)c([N+](=O)[O-])c1	Cruzain noTriton 3.98µM, Cruzain Triton 14.1µM
Cc1ccc(C(=O)NNC(=O)CSc2nnc3c(n2)[nH]c2ccc(F)cc23)cc1	Cruzain noTriton inconclusive
C[C@H](OP(=O)(O)O)[C@H](N)C(=O)O	none
N#Cc1cc2c(=O)n3ccccc3nc2n(CCN2CCOCC2)c1=O	none
CN(Cc1cc(C(C)(C)C)cc(Br)c1O)Cc1cc(C(C)(C)C)cc(Br)c1O	none
CCCCCCCCCCCCCCCC(=O)OCC(O)C1OC(=O)C(O)=C1O (configuration not stated)	Cruzain noTriton inconclusive
COc1ccc(-c2cc(C)no2)cc1S(=O)(=O)Nc1c(C)cc(C)cc1C	none
CCCN(Cc1cccs1)C(=O)Nc1cc(C)ccc1OC	none
O=C(c1cc2sccc2n1Cc1ccc(F)cc1)N1CCN(c2nc3ccccc3s2)CC1	Cruzain noTriton 13µM
CNC(=O)c1c(N)sc2c1CCCCC2	none
Cc1cc(=O)c2cc(C(=O)Nc3ccc(C)c(C)c3)ccc2[nH]1	none
CC(=O)c1c(N2CCCC2)[nH]c(-c2ccccc2)nc1=S	none
Cc1ccc(C)c(CN2C(=O)c3ccccc3S(=O)(=O)c3ccc(C(=O)N4CCN(c5ccccc5F)CC4)cc32)c1	none
Cc1cccc(N2CCN(C(=O)c3cccn4c(=O)c5cc(Cl)ccc5nc34)CC2C)c1 (configuration not stated)	none
Cc1ccc(-c2nc3ccccc3n2C)o1	none
CC(C)C(c1nnnn1C1CCCCC1)N1CCc2ccccc21 (configuration not stated)	none
COc1ccc(/C=C(/CC(=O)NCc2ccc(Cl)cc2)c2nc3ccccc3s2)cc1	Cruzain noTriton 31.6µM
CC(C)=C(C#N)c1nc2ccccc2s1	none
Cc1sc(NC(=S)NC(=O)CCc2ccccc2)c(C(N)=O)c1C	Cruzain noTriton 4µM
Cc1ccc(C2CC(=O)n3nc(-c4ccc(Cl)cc4)nc3S2)cc1 (configuration not stated)	none
Cc1ccccc1C(=O)NC(CC(C)C)C(=O)OCc1cc(=O)n2cc(Br)ccc2n1 (configuration not stated)	Cruzain noTriton 15.8µM, Cruzain Triton 14.1µM
O=C1/C(=C\c2ccccn2)SC(=S)N1Nc1ncc(C(F)(F)F)cc1Cl	Cruzain Triton 12.6µM
Oc1c(I)cc(Cl)c2cccnc12	Cruzain noTriton 12.6µM!
CCOC(=O)CNc1oc(-c2ccccc2)nc1-c1ccccc1	none
Cc1ccc(Cc2cnc(N3C(=N)SC(c4ccccc4)C3=O)s2)cc1 (configuration not stated)	Cruzain noTriton inconclusive
O=C(N/N=C1/C(=O)c2cccc3cccc1c23)c1ccc(Cl)cc1	Cruzain Triton 10µM
Cc1ccc(N2CCN(S(=O)(=O)c3ccc4[nH]c5c(c4c3)CCCCC5)CC2)c(C)c1	Cruzain noTriton 3.2µM
CCCOc1ccc(/C=C/C(=O)Nc2ccc([N+](=O)[O-])cc2C)cc1OC	none
COc1ccccc1Cc1nc2ccccc2nc1SCC(=O)N1CCC(C)CC1	none
C[N+](C)(C)[C@H](Cc1c[nH]c(=S)[nH]1)C(=O)O	none
COC(=O)c1n[nH]c2ccccc12	none
O=C(O)c1cccc(CSc2nc(-c3ccc(Cl)cc3)cc(C(F)(F)F)n2)c1	Cruzain Triton 28µM
CC(C)OC(=O)/C(=C\C=C\c1ccccc1)NC(=O)c1ccccc1	none
O=C(c1cc(-c2cccnc2)nc2ccccc12)N1CCCc2ccccc21	none
O=C(NCCCCCCNC(=O)ON=C1CCCCC1)ON=C1CCCCC1	none
COc1ccc(N(C(=O)c2ccc(OC)c(OC)c2)S(=O)(=O)c2ccc(Cl)cc2)cc1	none
O=C(Nc1ncc(Cc2cccc(C(F)(F)F)c2)s1)c1ccc(-c2cccc([N+](=O)[O-])c2)o1	Cruzain noTriton 10µM
COc1ccc(S(=O)(=O)N(C)CC(=O)Nc2ccc3c(c2)OCO3)cc1	none
O=C(Nc1nc2ccc(F)cc2s1)C1CCN(S(=O)(=O)c2cc([N+](=O)[O-])ccc2Cl)CC1	Cruzain noTriton 10µM
COc1cc2c3cc1Oc1c(OC)c(OC)cc4c1[C@@H](Cc1ccc(O)c(c1)Oc1ccc(cc1)C[C@@H]3N(C)CC2)CN(C)C4	none
COc1cc(C)ccc1OCCSc1nc2ccc(NC(C)=O)cc2s1	Cruzain noTriton inconclusive
CC(C)C[C@@H]1NC(=O)[C@H](C(C)C)NC(=O)c2cc([N+](=O)[O-])cc(I)c2NCC[C@@H](C(N)=O)NC1=O	Cruzain Triton 14.1µM
Cc1nn2cc(-c3ccc(-c4ccccc4)cc3)nc2s1	Cruzain noTriton 13µM
C[C@@]1(C(NC(=O)c2ccc(-c3ccccc3)cc2)c2ccc(Cl)cc2)C[C@H]1C1CCCCC1 (some centres not stated)	Cruzain noTriton inconclusive
Cc1ccc(N2CCN(C(=O)c3c4c(nc5ccccc35)C(=O)N(C3CCCCC3)C4)CC2)c(C)c1	none
Cc1cc(Cl)ccc1OCC(=O)N(Cc1sccc1C)C1CCS(=O)(=O)C1 (configuration not stated)	none
O=C(Nc1cccc(C(=O)OCc2cc(=O)n3c4c(sc3n2)CCCC4)c1)c1cccc(F)c1	none
Cc1cc(C(=O)CSc2nnc(NCc3ccccc3)s2)c(C)n1C	none
Cc1ccccc1NC(=O)c1ccc(Nc2c([N+](=O)[O-])cc([N+](=O)[O-])c3ccccc23)cc1	Cruzain noTriton 31.6µM
CCOC(=O)C1OC1c1ccccc1 (configuration not stated)	none
CCOC(=O)c1cc(-c2ccccc2)n(-c2cccc(C(=O)Nc3ccc(OC)cc3)c2)c1C	Cruzain noTriton 25.1µM
CCCCn1c(CCNC(=O)c2cccs2)nc2ccccc21	Cruzain noTriton 10µM
COc1cccc(Cn2cnc3c(NS(=O)(=O)c4ccc(Cl)cc4Cl)c(C)c(C)cc32)c1	Cruzain noTriton 31.6µM
CC1CC1C(=O)OCc1cc(=O)n2cc(Br)ccc2n1 (configuration not stated)	none
Nc1ccncc1	Cruzain noTriton 3.55µM!, Cruzain Triton 3.16µM!
COCCCNC(=O)CN1C(=O)c2c(c3ccccc3n2C)C1c1ccc(OC)cc1 (configuration not stated)	Cruzain noTriton inconclusive
COc1ccc(NC(=O)CN2CCCN(Cc3ccc(Cl)cc3)S2(=O)=O)cc1Cl	none
CCN(CC)c1ccc(/C=C(/C#N)c2nc3ccc(C)cc3[nH]2)c(OC(C)C)c1	Cruzain noTriton 25.1µM
COc1ccc(Nc2c(-c3ccco3)nc3cccc(C)n23)cc1	none
COc1ccccc1C(=O)Nc1cccc(C(=O)OCc2cc(=O)n3cc(C)sc3n2)c1	none
CCc1cccc(NC(=O)CCS(=O)(=O)c2ccc(C)cc2)c1	none
